Vaccinia mCherry: inhibitors of vaccinia virus infection (mCherry reporter signal). Vaccinia virus mCherry reporter infection, fluorescence. Potency, µM (series often up to 36.5 µM), for inactives: at the highest dose activity change, negative = inhibition, actives largely listed as inhibitors. 0.63% of 310,000 active; calls by dose curve; tested in A549 cells; also: potency is read from the fitted curve at half-maximal effect; nearly all actives have a fitted effect of over 35% in size
MARV entry inh: Marburg virus entry inhibition | Marburg virus pseudotyped entry inhibition, cell reporter | Potency, µM (titrated, usually from 37.8 µM), inactives show top-dose activity change, negative = inhibition, hits mostly inhibitors | 1.8% of 300,000 active; calls by dose curve; tested in HEK293 cells; also: potency is read from the fitted curve at half-maximal effect
FMDV inh: foot and mouth disease virus antiviral activity; 1.2% of 410,000 active; FMDV antiviral cell-based qHTS; Potency, µM (top dose mostly 57.9 µM), for inactives: at the top dose activity change, negative = inhibition, actives largely listed as inhibitors; calls by dose curve; tested in HEK293T cells; also: read-out not given here; potency is read from the fitted curve at half-maximal effect; nearly all actives have a fitted effect of over 45% in size
HCMV antiviral: human cytomegalovirus inhibition; HFF cells, HCMV-luciferase reporter, 72 h; hits give low values; activity change, negative = inhibition, % at 57.5 µM; 4.5% of 410,000 active; AID 1259415; in the data active = activity change below about -60%; inconclusive = no clear call, values can overlap the other calls; inactive = above about -39%
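HFF cells seeded 16 h at 37C, treated with compounds, infected with luciferase-reporter HCMV at MOI 1 PFU/cell; luciferase read at 72 h post infection, normalized to buffer-only and Salinomycin controls.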
LASV entry inh: blocks Lassa virus binding to or entry into cells; Lassa virus pseudotype entry inhibition, cell reporter; Potency, µM (top dose mostly 37.9 µM), without a hit: at the highest dose activity change, negative = inhibition, actives largely listed as inhibitors; 1.2% of 300,000 active; calls by dose curve; tested in HEK293 cells; also: potency is read from the fitted curve at half-maximal effect; nearly all actives have a fitted effect of over 50% in size
Vaccinia Venus: vaccinia inhibition (Venus reporter); Vaccinia virus Venus reporter expression, fluorescence; Potency, µM (highest dose often 36.5 µM), for the others: at the top dose activity change, negative = inhibition, most hits filed as inhibitors; 0.46% of 330,000 active; AID 720580; calls by dose curve; tested in A549 cells; also: potency is read from the fitted curve at half-maximal effect; nearly all actives have a fitted effect of over 30% in size
An asterisk follows results filed as active; i = inactive; ? = inconclusive; nt = no result given; [ ] = remark or other dose. Sampled rows, rich in hits. Any-hit rate of the full collection: about 6.5%. % is scaled to controls: 0 for no effect and ±100 for the full control effect.

SMILES | Vaccinia mCherry | MARV entry inh | FMDV inh | HCMV antiviral | LASV entry inh | Vaccinia Venus
Cc1cc(C)c2c(N)c3cccc(C)c3nc2n1 | 10µM* | 3.7µM* | -12% | -99* | ? | 10µM*
O=C(Nc1ccc(Oc2cccnc2)cc1)C1CCN(Cc2cccc(Cl)c2)CC1 | nt | nt | -12% | -79* | nt | nt
Cc1sc2nc(-c3ccccn3)[nH]c(=O)c2c1-c1ccccc1 | ? | ? | 7% | -61* | ? | -9%
O=C(c1ccccc1O)N1N=C(C(F)(F)F)CC1(O)c1ccc([N+](=O)[O-])cc1 (stereo not given) | nt | nt | -19% | -102* | nt | nt
CCCc1ccc(-c2cc(C(=O)N/N=C/c3ccc([N+](=O)[O-])o3)c3ccccc3n2)cc1 | ? | 7.1µM* | ? | ? | 5.6µM* | ?
O=C(Nc1nc(-c2ccccc2)cs1)c1ccccc1NS(=O)(=O)c1ccc(F)cc1 | ? | ? | ? | -100* | 3.7µM* | ?
Cc1cccc(CCNC(=O)C2CCN(S(=O)(=O)c3ccccc3)CC2)c1 | -12% | -4%[46.1 µM] | -18% | -68* | -19% | -4%
N#Cc1sc2nc(C3CC3)cc(-c3ccc(Cl)cc3)c2c1N | 4.5µM* | ? | ? | 19 | ? | 14µM*
CN1CC(C(=O)c2cccc(C(F)(F)F)c2)C(c2ccc(Cl)cc2)C1 (stereo not given) | i | ? | ? | -72* | ? | -7%
OCC1(CCCc2ccccc2)CCN(Cc2ccc(F)cc2)CC1 | -11% | ? | -5% | -36 | -29% | -16%
COc1ccc(/C=N/n2cnnc2SCc2ccc(OC)cc2)cc1 | -17%[1.46 µM] | -13% | 4% | -25 | 2.5µM* | -15%
COc1cccc(C2=C(C(C)=O)Sc3nncn3N2C(C)=O)c1 | -27% | nt | -2% | ? | ? | ?
CC(C)c1ccc(NC(=S)NC2CCN(Cc3ccccc3)CC2)cc1 | ? | ? | -7% | -27 | 18µM* | ?
Cc1cccc(NC(=O)CCC(=O)N/N=C/c2ccc(O)cc2O)c1 | 6.3µM* | ? | -11% | 100 | ? | -9%
O=C(Nc1nonc1-c1ccc(Br)cc1)c1ccco1 | -3% | 1%[46.1 µM] | -17% | -19 | -5%[46.1 µM] | 3%
CN1CCN(C2=Cc3ccc(Cl)cc3Sc3ccc(F)cc32)CC1 | ? | 7.9µM* | -1% | 22 | ? | ?
Nc1cnccn1 | -7% | nt | nt | nt | nt | -4%
COc1ccc(C=NNc2nc3ccccc3s2)cc1 | ? | 7.1µM* | -61% | 15 | ? | 6%
CCc1ccc(-n2c(SCc3ccccc3C)nc3[nH]ncc3c2=O)cc1 | -22% | nt | -22% | ? | -30%[46.1 µM] | -21%
CC(=O)NCC1CCCN(C(=O)c2oc3c(F)cccc3c2C)C1 (stereo not given) | nt | nt | 19% | -101* | nt | nt
CC(C)c1onc(C(=O)N2CCN(C(c3ccccc3)c3ccccc3)CC2)c1[N+](=O)[O-] | nt | -2% | -19% | -98* | 8% | nt
CCOP(=O)(OCC)c1nc(-c2cccc3ccccc23)oc1NCc1ccccc1 | -21% | ? | 9% | -9 | 15%[14.3 µM] | -21%
Cc1c(C(=O)N2CCCCCC2)c(S(=O)(=O)N(Cc2ccccc2)C(C)(C)C)c(C)n1C | -1% | nt | -34% | -33 | -18%[46.1 µM] | -5%
NC(=S)n1[nH]c(-c2ccc([N+](=O)[O-])cc2)c(N=Nc2cccc([N+](=O)[O-])c2)c1=O | -23% | ? | ? | -72* | ? | -8%
CCOc1cccc(CNCCO)c1OCc1ccc(Cl)cc1 | -6% | ? | ? | ? | -26% | -14%
SMILES | Vaccinia mCherry | MARV entry inh | FMDV inh | HCMV antiviral | LASV entry inh | Vaccinia Venus
Cc1nc2c(ccc3nc(NC(=O)Cc4cccc5ccccc45)sc32)s1 | 9% | -3% | ? | -16 | ? | -17%
COc1ccc2c(c1)C=C/C2=C/c1ccc(N(C)C)cc1 | -20% | nt | nt | nt | nt | -15%
CCCOc1ccc(/C=N/Nc2ccccc2[N+](=O)[O-])c(O)c1 | -14% | 4.5µM* | 11µM* | ? | 2.8µM* | -2%
CCc1cnc2ccccc2c1/C=C/c1ccc(N(C)C)cc1 | -5% | nt | nt | nt | nt | -18%
CS(=O)(=O)c1ncc(Cl)c(C(=O)N(Cc2ccc(Cl)cc2)Cc2ccco2)n1 | ? | ? | ? | -107* | ? | 16µM*
O=c1oc2ccccc2n1CSc1nc2ccccc2s1 | -3% | ? | 5% | 117 | 6% | -11%
CCCCC(=O)N1CCc2cc(OC)c(OC)cc2C1COc1ccc(OC)cc1 (stereo not given) | 0% | nt | 0% | -98* | -15%[46.1 µM] | -8%
c1ccc(-c2nnc(N3CCN(c4ccccn4)CC3)c3ccccc23)cc1 | nt | -52% | -18% | ? | ? | nt
COc1ccccc1NC(=O)CN1C(=O)C2(SCC(=O)N2c2ccc(F)c(F)c2)c2ccccc21 (stereo not given) | -6% | nt | -16% | 28 | -12%[46.1 µM] | 2%
CSc1nnc(-c2ccccc2)o1 | -38% | 1% | 61% | -1 | 4% | -16%
CC(Nc1nc(-c2ccc(F)cc2)cs1)c1nc2cc(Cl)c(N3CCCCC3)cc2n1CCCO (stereo not given) | ? | nt | -27% | -65* | nt | ?
COc1cc(C2C(C#N)=C(N)Oc3cc(N)ccc32)cc(OC)c1OC (stereo not given) | nt | 5.6µM* | 9% | -35 | ? | ?
Cc1nc(-c2ccc(NC(=O)C(C)(C)C)cc2)c(-c2ccccc2)o1 | -22% | ? | -24% | -27 | -23% | -14%
CC1CCN(CC(O)COC2CC(C)CCC2C(C)C)CC1 (stereo not given) | nt | nt | -24% | ? | nt | nt
CCC(=O)NCc1nc(-c2cccc(NC(=O)c3ccc(C)s3)c2)oc1C | -16% | nt | 13% | nt | nt | -19%
O=C(C1CCC(CNc2nc(=S)[nH]c3ccccc23)CC1)N1CCN(c2ccc(F)cc2)CC1 (stereo not given) | ? | ? | 18µM* | -28 | ? | ?
CCOC(=O)c1c(NC(C)=O)sc2c(OCC(O)CNC(C)(C)C)c(Br)ccc12 (stereo not given) | nt | nt | -11% | -85* | nt | nt
COC(=O)Nc1ccc(S(=O)(=O)Nc2ccc(C)cc2)cc1 | nt | -2% | nt | nt | nt | nt
CCCOc1ccc(-c2nonc2NC(=O)c2ccco2)cc1OCCC | -14% | -2%[46.1 µM] | 0% | -4 | -4%[46.1 µM] | -11%
CCN(c1ccc(C)cc1C)S(=O)(=O)c1nnc(NC(=O)C(C)C)s1 | nt | nt | -27% | -73* | nt | nt
COc1ccc(C(C)NCCC(c2ccc(OC(C)C)cc2)c2ccccc2OC)cc1 (stereo not given) | ? | ? | -24% | -97* | -26%[46.1 µM] | 11µM*
COCCCNC(=O)C(=O)NCC(c1ccc2c(c1)OCO2)N1CCOCC1 (stereo not given) | -6% | nt | 0% | -113* | 9%[46.1 µM] | 2%
COC(=O)c1c(NC(=O)c2ccc(C)cc2)sc(Cc2ccccc2)c1C | -11% | 6% | 0% | -21 | 2% | -10%

Bioassay records as filed in PubChem BioAssay.
